# System: RXRa homodimer (NR concentration 180 nM)
# Assay: PBM binding z-score (relative to random genomic background probes); higher = stronger binding; sequences stand for … in GC…GCGATTGACAGCGTAGAATGAAGG
# How it was run: (§1)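 Regression normalization was applied to scanned fluorescence from custom Agilent 4×180K protein-binding microarrays. Before scanning, arrays were incubated 1 h with ligand-free nuclear receptor dimers, and binding was detected with antibodies against each partner (one per run). Binding z-scores use the random background probes as reference.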
row,Sequence,PBM binding z-score
1,CCTAGTTGGTCAGGAGGTCACGCACCGGATATGA,5.93
2,ATCTCTAGTTAAAAGTTCAGTGAATCCCGAGGAT,0.844
3,CAAACTAGGTCAAGAGGTCAACGTCCGCTTCCCG,7.68
4,CCTAGCAGGCCAACCTGGGTCACTCAAGGCTTGA,1.23
5,CCGACTGGGGCAAATGTTACCATACTCAGTACGA,0.184
6,TCTGCTAGGTCACCGATGGTCAGCTAATCTGCTA,3.28
7,ACTATTAGTTGACTGAGGGCAACCGATACGACGC,0.572
8,CAAACTAGGTCACAGAAGTCAAAGTCCGTGCGTA,3.63
9,AGTAGCAGGCCAAGTTTGGGTCACTCAAACAAAG,0.67
10,TCTGCTTGGTCAGTTGGTCAGCTAACGAGCTGCC,-0.439
11,ATATGTAGGTTATCGGGTCATTGAGTTTGCGCAT,3.51
12,CCTTACGGGTCACGAGGATATAGCACGACGAGCG,6.1
13,CCGAGTAGGTTATGGGGGATTCAGGCAACGGTGA,0.959
14,TCATATAGGTAATACAGGTGAAACTCGGCATCTA,1.1
15,CCGACTGGAGCATAAGGTTACCATAAGCCAGCCC,0.901
16,CCTTACGGGTCATTCCAGGTTATAGCATCGGAGT,5.2
17,AGAATGAGGTTACCAAAGATGAGGGAAACGCTTG,2.43
18,GCTTGTATATCAAGGTTAAGAAAGACTAAGCTAA,0.746
19,TCTAGTTGGTCACGGAGCTCACACACGACGGGTA,0.925
20,GCTTACGGGTCAACGGTTATAGCATGAATAGAAT,5.29

row,Sequence,PBM binding z-score
1,TCTATTTGTTGAAGGGCAACCGACGAGTCCGTTT,0.578
2,ATCGAAAGGTCGACGAGGTGAGCATACACCGTTT,4.49
3,ACAGACAGGTGAGTGAAGGTAAATCAGCTGGACG,0.24
4,CCTACGGGGCCATTCAGAGGTCATTGATCATATG,4.07
5,TCTGCTAGGTGAGTTGGTCAGCTAACGAGCTGCC,-0.331
6,AGAATGAGGTTAAGCTCAGGGAAACAGAATACAT,2.59
7,CGTCCAAGGTGAAAGGTCAGTGAAGAGATGACGG,7.85
8,CCGACTGGGGCATAAGGTTGCCATAAGCCAGCCC,-0.0266
9,TGTCATAGTTCAAAGGTAACGTAAGTATCCACAC,5.18
10,CCTAGCAGGCCAATCTGGGTCACTCATGGCTTGA,0.53
11,GATACAGGGTCAGCTGGAGGCCAGAGTATGGAAA,4.35
12,ATACCAAGGTGATCGTGAGGTCGTCGATACTAAC,1.56
13,ATCTCGAGGTAAGACTCAGTTCAGTGAAGAACGC,-0.00615
14,CGAACGAGGGCATGAGATGATAGCAAATGCCGAT,0.882
15,AGTCAAAGTTCAGGACGAGGTAAGGTAAAGCACG,3.09
16,TGTCGGAGGACACGAAAGGTCAGAGCTCGACATC,4.22
17,ATCTCTAGGTAAAGATAGTTCAGTGCATGCAAAT,0.191
18,ATCCCTAGGTAAAAGTTCAGTGAATCCCGAGGAT,1.39
19,CCTTACGGGTAACTGACAGGTTATAGCATTTGGA,0.525
20,CCTGACGGGTCAAGGTTATAGCACGGGTGGTACG,4.64

# System: THRa:RXRa (NR concentration 90 nM, RXRa partner concentration 90 nM)
# Assay: as above
# How it was run: as §1
row,Sequence,PBM binding z-score
1,CCTAGTTGGTCAGGAGGTCACGCACCGGATATGA,3.94
2,ATCTCTAGTTAAAAGTTCAGTGAATCCCGAGGAT,0.672
3,CAAACTAGGTCAAGAGGTCAACGTCCGCTTCCCG,4.5
4,CCTAGCAGGCCAACCTGGGTCACTCAAGGCTTGA,3.63
5,CCGACTGGGGCAAATGTTACCATACTCAGTACGA,-0.0523
6,TCTGCTAGGTCACCGATGGTCAGCTAATCTGCTA,3.48
7,ACTATTAGTTGACTGAGGGCAACCGATACGACGC,1.91
8,CAAACTAGGTCACAGAAGTCAAAGTCCGTGCGTA,3.3
9,AGTAGCAGGCCAAGTTTGGGTCACTCAAACAAAG,2.62
10,TCTGCTTGGTCAGTTGGTCAGCTAACGAGCTGCC,-0.465
11,ATATGTAGGTTATCGGGTCATTGAGTTTGCGCAT,3.42
12,CCTTACGGGTCACGAGGATATAGCACGACGAGCG,3.16
13,CCGAGTAGGTTATGGGGGATTCAGGCAACGGTGA,1.58
14,TCATATAGGTAATACAGGTGAAACTCGGCATCTA,1.23
15,CCGACTGGAGCATAAGGTTACCATAAGCCAGCCC,1.96
16,CCTTACGGGTCATTCCAGGTTATAGCATCGGAGT,5.12
17,AGAATGAGGTTACCAAAGATGAGGGAAACGCTTG,2.55
18,GCTTGTATATCAAGGTTAAGAAAGACTAAGCTAA,1.24
19,TCTAGTTGGTCACGGAGCTCACACACGACGGGTA,-0.123
20,GCTTACGGGTCAACGGTTATAGCATGAATAGAAT,2.59

row,Sequence,PBM binding z-score
1,TCTATTTGTTGAAGGGCAACCGACGAGTCCGTTT,0.482
2,ATCGAAAGGTCGACGAGGTGAGCATACACCGTTT,3.75
3,ACAGACAGGTGAGTGAAGGTAAATCAGCTGGACG,1.31
4,CCTACGGGGCCATTCAGAGGTCATTGATCATATG,3.72
5,TCTGCTAGGTGAGTTGGTCAGCTAACGAGCTGCC,-0.346
6,AGAATGAGGTTAAGCTCAGGGAAACAGAATACAT,2.67
7,CGTCCAAGGTGAAAGGTCAGTGAAGAGATGACGG,3.97
8,CCGACTGGGGCATAAGGTTGCCATAAGCCAGCCC,0.276
9,TGTCATAGTTCAAAGGTAACGTAAGTATCCACAC,2.6
10,CCTAGCAGGCCAATCTGGGTCACTCATGGCTTGA,3.19
11,GATACAGGGTCAGCTGGAGGCCAGAGTATGGAAA,3.16
12,ATACCAAGGTGATCGTGAGGTCGTCGATACTAAC,3.52
13,ATCTCGAGGTAAGACTCAGTTCAGTGAAGAACGC,1.24
14,CGAACGAGGGCATGAGATGATAGCAAATGCCGAT,0.979
15,AGTCAAAGTTCAGGACGAGGTAAGGTAAAGCACG,3.72
16,TGTCGGAGGACACGAAAGGTCAGAGCTCGACATC,3.78
17,ATCTCTAGGTAAAGATAGTTCAGTGCATGCAAAT,0.926
18,ATCCCTAGGTAAAAGTTCAGTGAATCCCGAGGAT,1.13
19,CCTTACGGGTAACTGACAGGTTATAGCATTTGGA,0.456
20,CCTGACGGGTCAAGGTTATAGCACGGGTGGTACG,2.63
